Laboratory results published in PubChem BioAssay AID1117319 (Southern Research Institute, 2015).
Several values for one entry are separate records, joined by “and”; a condition that tells them apart may be missing. Identical values can stand only once. Hit rate of the full screen: of about 260,000 compounds, about 1,500 (0.58%) were called active. Not shown: some 5% with an inconclusive outcome.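 Rule for the calls: active = inhibition above a set limit at one or more doses, reproduced on every date tested; inconclusive = results disagree between test dates, or hit never tested in dose response; inactive = the rest.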 The list is a sample of the results. Entries with a potency or affinity are not part of this list.

What follows are compounds tested against Virion infectivity factor (Human immunodeficiency virus type 1 group M subtype B (isolate BH10)) + Virion infectivity factor (Human immunodeficiency virus type 1 group M subtype B (isolate BRU/LAI)) + Virion infectivity factor (Human immunodeficiency virus type 1 group M subtype B (isolate PCV12)) + Virion infectivity factor (Human immunodeficiency virus type 1 group M subtype B (isolate HXB2)) + DNA dC->dU-editing enzyme APOBEC-3G (Homo sapiens) (UniProt P69720+P69721+P69722+P69723+Q9HC16) (assay: inhibitors of Vif binding to APOBEC3G peptide, primary screen, biochemical, TR-FRET, GST-Vif 1-94, biotin-A3G peptide, dose response retest (AID 1117319;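 note: Vif residues 1-94 fused to GST binding biotinylated APOBEC3G peptide 110-148; 0% = full assay without inhibitor and 100% = GST in place of GST-Vif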)). Settings: stronger effect = higher value.

inhibition, inactive:
O=C(OCc1nc2scc(-c3ccccc3)c2c(=O)[nH]1)c1cc([N+](=O)[O-])ccc1Cl 1.37%, CCN(CC)CCNC(=O)Cn1nc(Cc2cccnc2)c2ccccc2c1=O -0.43%, O=C(Nc1cccc2c1CCCC2)C1CCCN(S(=O)(=O)c2cccc3nonc23)C1 (configuration not stated) 22.9% and -4.27%, N#CC1=C(Nc2ccccc2)SC=C(c2ccccc2)N=C1N1CCOCC1 23.5%, N#CC1=C(Nc2ccccc2)SC=C(c2ccc(F)cc2)N=C1N1CCOCC1 -6.08%, COc1ccc(CCNC(=O)CC(Cc2ccc(C)cc2)C(=O)O)cc1OC (configuration not stated) -5.29%, CCc1ccc(C(=O)COC(=O)c2cnc(C)cn2)cc1 2.17%, COc1ccc(N=C2S/C(=C\c3ccc(C)s3)C(=O)N2CC(C)C)cc1 -0.05%, CCCN1C(=O)/C(=C/c2ccc(C)o2)SC1=Nc1ccc(OC)cc1 23.9%, Cc1cccc(Cc2ccc(Cl)nn2)c1 3.42%, COc1cc(CCCN2C(=O)C(=O)NC[C@@H]2c2ccccc2)cc(OC)c1OC -0.8%, COc1cccc(CN2CCN(Cc3cccc4nonc34)CC2CCO)c1 (configuration not stated) -3.03%, Cc1ccccc1CN1C[C@@H]2C[C@@H](c3cn[nH]c3-c3ccc(F)cc3)N3CCC[C@@]23C1=O 6.1%, CN1CCN(c2nc3ccccc3nc2NS(=O)(=O)c2ccc(Br)cc2)CC1 4.67%, O=S(=O)(Nc1nc2ccccc2nc1N1CCN(c2ccccc2)CC1)c1ccc(F)cc1 10.6%, CC(C)CNC(=O)COCc1cc(-c2ccc3c(c2)OCO3)on1 5.26%, COc1ccc(Cl)cc1C(=O)OCC(=O)NC(=O)c1cccn1C -9.04%, COc1ccc(S(=O)(=O)N2CCCC2CNC(=O)C(=O)NCc2ccccc2)cc1 (configuration not stated) -0.59%, CCC(=O)NCC(c1ccco1)N1CCN(c2ccc(OC)cc2)CC1 (configuration not stated) 2.46%, CCc1ccc(C(=O)Nc2cc(C)ccc2F)s1 -4.32%, O=C1NCCc2c1[nH]c1ccccc21 18.5%, c1ccc2c3c([nH]c2c1)CCNC3 -5.47%, COc1cc2[nH]c(=O)n(CCCCCC(=O)N3CCN(c4ccccn4)CC3)c(=O)c2cc1OC -2.43% and 26.2%, CCC(=O)N1CC2(CC(c3cccc(NC(=O)CC(c4ccccc4)c4ccccc4)c3)=NO2)C[C@H]1C(N)=O (some centres not stated) 4.04%, O=C(CSc1nc2ccccc2c(=O)n1-c1ccccc1)NCc1ccc2c(c1)OCO2 -2.26%, Cc1cccc(-n2c(SCC(=O)NCc3ccc4c(c3)OCO4)nc3ccccc3c2=O)c1 19.8%, CC(Sc1nc2cc([N+](=O)[O-])ccc2n1-c1ccc(F)cc1)C(=O)NCc1ccc2c(c1)OCO2 (configuration not stated) -9.4%, COc1ccccc1-n1c(SCC(=O)c2ccc(O)cc2O)nc2cc([N+](=O)[O-])ccc21 11.3%, O=C(CN1CCN(c2ccccc2)CC1)c1c[nH]c2ccccc12 -7.04%, COc1cccc(/C=C2\Oc3cc(OC(=O)N4CCOCC4)ccc3C2=O)c1 0.99%, O=C(CN(CCO)Cc1ccccc1)N1CCN(S(=O)(=O)c2ccccc2)CC1 0.45%, C/C=C/c1ccc(OCCCn2cncn2)c(OC)c1 -2.59%, COC(=O)C1=C(C)NC(C)=C(C(=O)OC)C1c1cc2cc(C)ccc2[nH]c1=O -2.33%, COc1ccc(C2C(C#N)=C(N)Oc3c2ccc2cccnc32)cc1OC (configuration not stated) 18.2%, Cc1ccc(C(=O)Nc2ccc3[nH]c(=O)[nH]c3c2)c(C)c1 -1.2%, C=CCn1c(SCc2nc3ccccc3[nH]2)nnc1-c1cccc(OC)c1 7.4%, Cc1nc2ccc(S(=O)(=O)NCC(=O)NCCN3CCCCCC3)cc2s1 -0.42%, Cc1nc(N2CCOCC2)c2c3c(sc2n1)CCC3 -7.05%, CSc1nc(N2CCOCC2)c2c3c(sc2n1)CCCC3 2.91%, C=CCN(C(=O)c1csnn1)C(C(=O)NC(C)(C)C)c1ccncc1 (configuration not stated) 8.31%, O=C(c1ccc(CNS(=O)(=O)c2ccccc2)cc1)N1CCN(c2ccccn2)CC1 5.22%, Oc1ccc2ccccc2c1N=Nc1ccc(F)cc1 7.15% and 5.32%, Oc1[nH]c2ccccc2c1N=Nc1ccc(F)cc1 -2.74%, CCOC(=O)CC(NC(=O)c1cccs1)c1ccc(C)cc1 (configuration not stated) -0.96%, CCCCOc1ccccc1C1NC(=O)CCC1[N+](=O)[O-] (configuration not stated) -4.07%, O=C(CNC(=O)c1cccs1)N/N=C/c1ccco1 10.8%, COc1ccccc1/C=C/C=N/NC(=O)Cc1cccs1 -10.6%, O=C(Cc1cccs1)N/N=C/C=C/c1ccccc1 4.16%, O=C(N/N=C/C=C\c1ccco1)c1cccs1 2.49%, O=C(c1ccncc1)N1N=C(C2CC2)CC1(O)C(F)(F)F (configuration not stated) -2.38%, CCOC(=O)c1c(C)oc(=O)c(CC)c1O -0.93%, Cc1ccc(S(=O)(=O)N2C[C@H]3C(=O)C[C@@H](c4ccc(Cl)cc4)N(S(=O)(=O)c4ccccc4C)[C@H]3C[C@H]2c2ccccc2)cc1 -0.22%, O=C(CSCc1c(Cl)cccc1Cl)NN=C1CCCC1 15.1%, CCOC(=O)C1CCCN(c2c(NCC3CCCN3CC)c(=O)c2=O)C1 (configuration not stated) 1.77%, CC(=O)N1Cc2ccccc2CC1C(=O)NCc1ccccc1F (configuration not stated) 0.3%, O=C(NC1CCCCC1)c1cc(-c2ccco2)on1 2.76%, CCc1nc2ccc(C(=O)NCc3ccco3)cc2nc1CC 3.69%, O=C(NCCO)c1ccc(Cl)c(Cl)c1 -3.78%, CCOCCCNC(=O)c1ccc2nc(-c3ccc(OC)c(OC)c3)c(-c3ccc(OC)c(OC)c3)nc2c1 -0.07%, CCCNC(=O)c1ccc2nc(-c3ccccc3)c(-c3ccccc3)nc2c1 -1.93%, CCc1nc2ccc(C(=O)NCCc3ccco3)cc2nc1CC 9.44%, O=C(O)c1ccc2nc(-c3ccco3)c(-c3ccco3)nc2c1 -0.3%, C=CCNC(=O)c1ccc2nc(-c3ccccc3)c(-c3ccccc3)nc2c1 -4.35%, CC(=O)Nc1ccccc1S(=O)(=O)CC1CC1(Cl)Cl (configuration not stated) 4.64%, CC(=O)Nc1cccc(N(C)C)c1 6.55%, Cc1cc(NS(C)(=O)=O)c(=O)n(Cc2cccc(C(F)(F)F)c2)c1 0.67%, CSCC(=O)N1CCCC(CNC(=O)c2ccccc2Cl)C1 (configuration not stated) -7.52%, COc1ccc(OCCSc2ncccn2)cc1 -7.11%, COC(=O)c1nc(NC(=O)c2ccc(Br)cc2)n[nH]1 23.4%, CCOc1ccc(N(C)S(=O)(=O)c2ccc3[nH]cc(C(=O)NCCOC)c(=O)c3c2)cc1 0.42%, COc1ccc(-c2c(-c3ccc(O)cc3O)n[nH]c2C)cc1OC 6.2%, CCOc1cccc(C2C(C(=O)c3ccc(C)o3)=C(O)C(=O)N2c2nccs2)c1 (configuration not stated) -6.71%, O=C(N/N=C/c1ccc(OC(=O)c2ccccc2)c([N+](=O)[O-])c1)c1ccc(O)cc1 2.33%, CCOC(=O)N=Nc1c2ccccc2c2nc3no[nH]c3nc12 8.41%, Cc1ccc2cc(CN(C(=O)c3ccco3)c3cccc(C)c3C)c(=O)[nH]c2c1 -8.5%, C#Cc1ccc([C@@H]2C=C(C(=O)OCC=C)O[C@H](OCc3ccc(CO)cc3)C2)cc1 6.58%, Cc1ccc(NC(=O)/C(C#N)=C/c2ccc(Sc3nc(C)cc(C)n3)o2)cc1 -1.36%, N#C/C(=C\c1ccc(-c2ccc(C(=O)O)cc2)o1)C(=O)Nc1ccc(F)cc1 15.6%, COc1ccc(NC(=O)c2ccc(Br)o2)cc1 6.22%, N#C/C(=C/c1ccc(F)cc1)C(N)=S -0.15%, CCOCCCNC(=O)/C(C#N)=C/c1ccc([N+](=O)[O-])o1 26.7%, COc1ccc(/C=C(\C#N)C(=O)Nc2ccc3[nH]c(=O)[nH]c3c2)cc1 11.7%, COc1ccc(NC(=O)/C(C#N)=C/c2ccc3c(c2)n(C)c(=O)n3C)cc1 1.72%, N#C/C(=C/c1ccc(Br)o1)C(N)=O 10.3%, CC(=O)OC12CC3CC(C1)C(=NO)C(C3)C2 -2.41%, COc1ccc(Cn2cnc3c(NS(C)(=O)=O)c(C)c(C)cc32)cc1 -0.98%, Cc1ccc(-c2nc(CS(=O)CC(=O)NCCN3CCCCCC3)c(C)o2)cc1 (configuration not stated) -1.41%, COc1ccc(-n2c(SCC(=O)Nc3ccc(C(=O)O)cc3)nnc2-c2ccccc2)cc1OC 4.7%, O=C(N/N=C/c1cc(Br)c(O)c(Br)c1)c1cccnc1 -0.54%, Cc1cc(C)cc(NC(=O)c2ccc(NC(=O)C3C4CC5OC(=O)C3C5C4)cc2)c1 (configuration not stated) -3.35%, CCn1c(C)nnc1SCC(=O)Nc1cccc(C(F)(F)F)c1 -2.71%, CN(C(=O)c1ccc(C#N)cc1)c1nnc(-c2ccccn2)s1 -7.43%
